TrxR1 inh – blocks rat thioredoxin reductase 1; O89049; recombinant rTrxR1, NADPH fluorescence consumption, selenite substrate; Potency, µM (highest dose often 114 µM), for the others: at the top dose activity change, negative = inhibition, usual class: inhibitors; 390,000 tested, 1% active; AID 588453; also: potency is read from the fitted curve at half-maximal effect; nearly all actives have a fitted effect of over 65% in size
Target sequence (O89049 whole entry, looked up): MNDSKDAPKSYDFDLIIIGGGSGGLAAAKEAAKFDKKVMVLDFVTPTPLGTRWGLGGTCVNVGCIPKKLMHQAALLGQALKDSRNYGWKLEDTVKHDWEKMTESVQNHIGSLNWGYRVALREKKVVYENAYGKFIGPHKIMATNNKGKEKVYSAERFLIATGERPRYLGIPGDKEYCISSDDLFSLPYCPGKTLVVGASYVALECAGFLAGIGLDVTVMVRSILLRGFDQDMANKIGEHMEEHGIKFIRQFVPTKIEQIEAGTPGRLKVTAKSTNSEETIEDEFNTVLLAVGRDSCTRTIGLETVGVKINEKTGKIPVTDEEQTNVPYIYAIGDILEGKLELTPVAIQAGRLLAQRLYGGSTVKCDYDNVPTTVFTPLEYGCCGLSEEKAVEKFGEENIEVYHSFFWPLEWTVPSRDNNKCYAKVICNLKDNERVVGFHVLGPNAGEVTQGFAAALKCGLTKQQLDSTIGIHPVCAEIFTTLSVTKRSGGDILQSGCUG
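Rat TrxR1 (90 nM in the dispensed reagent) was pre-reduced with 400 uM NADPH for 5 min at room temperature, then incubated with compound for 15 min. After 400 uM selenite was added, NADPH fluorescence (Ex 340/Em 450 nm) was followed for 8 min.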
LDHA inh – blocks human lactate dehydrogenase A. purified LDHA, NADH/diaphorase-resazurin fluorescence; active compounds read low. activity change, % (values are at about 110 or 230 µM). 480,000 tested, 0.15% active; in the data active = activity change below about -30%; inconclusive = mostly about -25% to -30%;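 also: plate controls were DMSO wells for no effect and wells without enzyme for full effect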
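Human LDH5 (2 nM) was incubated with 0.06 mM NADH and 0.2 mM pyruvate for 5 min at room temperature in Tris pH 7.4. Remaining NADH was coupled through diaphorase/resazurin, and resorufin fluorescence was read at 0 and 20 min.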
PKM2 activator – activators of human pyruvate kinase M2. P14618. purified PKM2, Kinase-Glo ATP luminescence, activation; response scale: 0% is enzyme alone, no compound. Potency, µM (doses to about 57.5 µM), without a hit: at the highest dose activation, usual class: activators. 260,000 tested, 0.34% active; also: potency is read from the fitted curve at half-maximal effect; nearly all actives have a fitted effect of over 55% in size
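Kinase-Glo luminescence reports ATP generated from ADP (0.1 mM) and PEP (0.5 mM) by purified hPK-M2 after 1 h at room temperature, pH 7.2 imidazole buffer; intermediate enzyme activity allows detecting inhibitors and activators.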
mIDH1 inhibitor – human IDH1 R132H inhibition | O75874 | Potency, µM (top dose mostly 76.6 µM), for the others: top-dose activity change, negative = inhibition, most hits filed as inhibitors | IDH1-R132H enzyme, NADPH consumption, diaphorase/resazurin fluorescence | 390,000 tested, 0.093% active | AID 602179; also: potency is read from the fitted curve at half-maximal effect; nearly all actives have a fitted effect of over 65% in size
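IDH1-R132H (0.5 ug/mL) preincubated 30 min with compound, then NADPH (0.016 mM) and alpha-KG (2 mM) added; 80 min at RT, pH 7.5. Remaining NADPH coupled via diaphorase/resazurin to fluorescence (540/590 nm); concentration-response curves normalized to no-enzyme control.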
TrxR1 substrate – is turned over as a substrate by rat TrxR1. O89049. purified TrxR1 substrate turnover, NADPH consumption readout. Potency, µM (series often up to 114 µM), for inactives: at the highest dose activity change, negative = substrate turnover. 390,000 tested, 0.01% active; also: potency is read from the fitted curve at half-maximal effect; nearly all actives have a fitted effect of over 50% in size
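Rat TrxR1, dispensed at 90 nM, was prereduced with 400 uM NADPH (final) for 5 min at ~22 deg C, then incubated with compound 15 min before 400 uM selenite. A first-read NADPH fluorescence drop versus no-compound background flagged substrates.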
GLS inhibitor – glutaminase GLS (human) inhibition. 410,000 tested, 0.21% active. O94925. Potency, µM (top dose mostly 45.5 µM), for inactives: at the highest dose activity change, negative = inhibition, most hits filed as inhibitors. GLS enzymatic activity, qHTS titration; also: potency is read from the fitted curve at half-maximal effect
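Human kidney-isoform GLS in 45 mM KH2PO4 pH 8.2, 0.02% Tween-20, with compound, started with 1mM L-Glutamine (added stock). Glutamate oxidase/HRP/Amplex red coupled fluorescence read at start and after 30 min at RT.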
Numbers without * were called inactive; ? = inconclusive; nt = no result given; ! = a repeat was not active; [ ] = remark or other dose. This is a sample that favours compounds with a hit; in the whole collection about 1.4% have one here. Unless noted, calls follow the shape of the dose curve; as a rule, active = well fitted curve in the direction sought with a large enough effect; inconclusive = small, poorly fitted or top-dose-only effect, or another doubt; inactive = no such curve, though single readings can be large; an effect the other way counts as inactive or inconclusive. Unless noted, % is scaled to controls: 0 for no effect and ±100 for the full control effect.

SMILES | TrxR1 inh | LDHA inh | PKM2 activator | mIDH1 inhibitor | TrxR1 substrate | GLS inhibitor
O=C1CCCN1CCCNC(=S)Nc1ccccc1 | -10%[57.1 µM] | 3 | -12% | 4% | 5%[57.1 µM] | -12%
O=C(Nc1ncn[nH]1)c1cccc(S(=O)(=O)N2CCCCC2)c1 | nt | 3 | nt | nt | nt | nt
Cc1cccc(-c2cccc(N)c2)c1 | nt | 4 | nt | nt | nt | nt
O=C1CCCC(O)=C1C(C#Cc1ccccc1)C1=C(O)CCCC1=O | 10µM* | 20 | ? | 11% | -15% | -2%
Fc1ccc(Nc2nc(-c3ccc(F)cc3)cs2)cc1 | nt | 2 | nt | nt | nt | nt
COC(=O)Cn1c(C)nc([N+](=O)[O-])c1Br | 16µM* | -4 | -6% | 3% | 9%[57.1 µM] | -1%
CCN(CC)C(C(=O)NC1CCCCC1)c1ccc(C)cc1 (stereo not given) | 16%[57.1 µM] | -5 | 5% | 6% | 6% | 7%
c1ccc(-c2nccc(-c3ccco3)n2)nc1 | -19% | -6 | 2% | 0% | -2% | 13%
Cc1ccc(S(=O)(=O)/N=C2/C=C(Sc3ncn[nH]3)C(=O)c3ccccc32)cc1 | ? | 48 | -50% | 22% | 10µM* | 31%
CSc1ccccc1NC(=O)CNCCCN1CCOCC1 | 18% | -36* | 9% | 14% | 4% | 0%
COc1ccc(-c2cc(=O)c3cc(OC(=O)C(C)C)ccc3o2)cc1 | nt | 12 | nt | nt | nt | nt
COc1ccc(CNc2nc(-c3ccco3)nn2C(=O)c2ccccc2Cl)cc1 | 9% | -14 | nt | nt | -1% | 2%
Cc1cc(C(Br)(Br)Br)nc2ccccc12 | 3.2µM* | 2 | nt | nt | 5% | nt
Cc1ccc(C(O)(C(=O)NNc2ccccn2)c2ccc(C)cc2)cc1 | 23%[57.1 µM] | -12 | -9% | 1% | 0%[57.1 µM] | 13µM*
CCN(CC)c1ccc(S(=O)(=O)N2CCOCC2)cc1NC(=O)COC(=O)/C=C/c1ccco1 | -23% | -16 | nt | 0% | 0% | -1%
CCOc1nc(OCC#N)nc(N2CCOCC2)n1 | nt | -5 | nt | nt | nt | nt
COc1ccc(C(C(=O)NC2CCCCC2)N(C(=O)CCCC(=O)Nc2ccccn2)c2ccc3c(c2)OCCO3)cc1 (stereo not given) | 14% | -5 | 0% | -5% | 4% | -8%
Cc1ccc(C(C2C(=O)CC(C)(C)CC2=O)C2C(=O)CC(C)(C)CC2=O)s1 | 40µM* | -3 | 21% | 9% | -13% | 62%
C/C(=N\Nc1ccc(Cl)c(C(=O)O)c1)c1cc2ccccc2o1 | -7%[57.1 µM] | -3 | -3% | 9% | -5%[57.1 µM] | 10µM*
Cc1ccc(/C=C/S(=O)(=O)NCC(=O)OCC(=O)Nc2c(F)cccc2F)cc1 | 32µM* | -3 | nt | 0% | -3% | 9%
Cc1ccc(S(=O)(=O)ON2C(=O)c3ccccc3C2=O)c(C)c1 | 3.5µM* | -4 | 4% | 3% | 51% | -30%
O=C(CSc1ncnc2nc[nH]c12)Nc1ccccc1Cl | nt | 5 | nt | nt | nt | nt
O=C1C(Cl)=C(NC(=O)c2ccccc2)C(=O)C(Cl)=C1NC(=O)c1ccccc1 | 0.32µM* | 39 | nt | 9% | -17% | ?
CC(C)CN1C(=O)CC(Sc2ccccc2C(=O)O)C1=O (stereo not given) | ? | 6 | -3% | 3% | 5% | 4%
CC(=O)c1cccc(Nc2nc(-c3cccc(C)c3)nc3ccccc23)c1 | 8% | 8 | nt | 3% | 5% | -1%
SMILES | TrxR1 inh | LDHA inh | PKM2 activator | mIDH1 inhibitor | TrxR1 substrate | GLS inhibitor
Cc1nnc2sc(-c3cccc(NC(=O)c4ccc(-c5cccc(Cl)c5)o4)c3)nn12 | nt | 2 | nt | nt | nt | nt
CNC(=S)N1CCN(S(=O)(=O)c2ccc3ccccc3c2)CC1 | 17%[57.1 µM] | -7 | 20µM* | -9% | -15% | -6%
S=c1[nH]nc(-c2ccccc2)n1/N=C/c1ccc(Cl)cc1 | 4% | -2 | nt | -3% | 2% | 16µM*
CCc1ccc(-c2nc(CS(=O)CC(=O)NCCCN3CCOCC3)c(C)o2)cc1 (stereo not given) | 20µM* | -3 | nt | -2% | 10% | 0%
Cc1ccc(N2C(=O)CC(Sc3ccccc3C(=O)O)C2=O)c([N+](=O)[O-])c1 (stereo not given) | 79µM* | -2 | ? | 0% | -3% | 6%
N#C/C(=C\c1cccs1)C(=O)c1ccccc1Cl | 13µM* | 1 | ? | -4% | -6% | -6%
CCOc1cc(-c2cc(-c3ccc(C)o3)nc(N)c2C#N)ccc1O | -1% | 2 | 17% | -2% | 17% | -1%
C/C(=C\c1cccc(Br)c1)C(=O)c1c(C)cc(C)[nH]c1=O | 6% | -4 | nt | -4% | -5% | -2%
O=C(/C=C/c1ccco1)N1CCc2ccccc21 | 56µM* | 2 | -44% | 6% | -12% | -5%
CCC(=O)c1ccccc1OCCCn1cncn1 | 6% | -4 | 13% | 0% | -1% | 12%
Cc1nc([N+](=O)[O-])c(Br)n1Cc1ccccc1 | 16µM* | -5 | -4% | -1% | 0% | 0%
COc1cc(/C=C/C(=O)OCC(=O)Nc2ccc(C)cc2[N+](=O)[O-])ccc1O | 26% | -2 | 18µM* | 2% | 8% | 5.6µM*
O=C(NC1CCN(Cc2ccccc2)C1)c1c[nH]c2ccccc12 (stereo not given) | nt | 11 | nt | nt | nt | nt
O=C1c2oc3ccccc3c(=O)c2C(c2cccc(O)c2)N1CCCN1CCOCC1 (stereo not given) | 45µM* | 1 | 3% | 5% | 4% | 0%
Cc1cccc(C)c1NC(=O)CNC(=O)c1ccc(S(=O)(=O)NCc2ccco2)cc1 | 28µM* | -1 | nt | -3% | 3% | -14%
COc1ccccc1NS(=O)(=O)c1cccc(C(=O)N/N=C/c2ccc([N+](=O)[O-])o2)c1 | 40µM* | 5 | nt | 14% | -10% | -2%
O=C1C2C3C=CC(CNS(=O)(=O)c4ccccc4)(O3)C2C(=O)N1c1ccc(Cl)cc1 (stereo not given) | 10µM* | 2 | ? | 4% | -2% | 1%
Cc1ccc(-c2cc(-c3ccc(Cl)cc3)c(C#N)c(N)c2C#N)cc1 | nt | 3 | nt | nt | nt | nt
Fc1ccc(F)c(C2=NNC(=Nc3ccccc3F)SC2)c1 | 12% | -2 | -6% | ? | -4% | 3%
Cc1ccc(S(=O)(=O)c2nc(S(C)(=O)=O)sc2N2CCC(C(N)=O)CC2)cc1 | -4% | -3 | nt | -9% | -4% | -5%
CC[C@@]1(c2cccc(C)c2)C(=O)N(C(=O)OC)N1C(=O)OC | 2µM* | -8 | 2% | -1% | 4% | 16%
CS(=O)(=O)c1ncc(Cl)c(C(=O)Nc2ccc3ccccc3c2)n1 | 13µM* | -2 | ? | 16% | 8% | 2%
O=C1NC2(CCCCC2)N(C(=O)c2ccccc2Br)C2=C1CCCC2 | nt | 4 | nt | nt | nt | nt
